# Laboratory results: PubChem BioAssay (NCI)
# About 79,000 compounds went through this panel and 15% of them were active in at least one assay; those are over-represented in the sample as a whole. Unmarked numbers belong to inactive results. Activity calls are given as the source filed them. Cut-off read from the data, not from the text of the source: active = growth inhibition above about 70%; inactive = the rest.
# What was measured:
# [1] = NCI Yeast Anticancer Drug Screen. Data for the rad50 strain (AID 155);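 note: 0% = growth of vehicle-only cultures of the same strain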; settings: S. cerevisiae rad50 strain growth inhibition; at 50.0 µM; hits give high values
# Summary of the method: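 Compounds were tested on a yeast strain with an engineered DNA damage repair alteration; the reported value is growth inhibition normalised to vehicle treatment.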
# [2] = NCI Yeast Anticancer Drug Screen. Data for the mec2-1 strain (AID 157); settings: S. cerevisiae mec2-1 strain, at 50.0 µM, hits give high values
# Summary of the method: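 mec2-1 yeast strain, carrying an alteration in DNA damage repair or cell cycle control, was exposed to compounds; growth inhibition was measured relative to vehicle-treated controls.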
# [3] = NCI Yeast Anticancer Drug Screen. Data for the sgs1 mgt1 strain (AID 161);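 note: 0% = growth of cultures given vehicle only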; settings: S. cerevisiae sgs1 mgt1 strain, at 50.0 µM, hits give high values
# Summary of the method: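 Growth of a repair-deficient yeast mutant was monitored after compound treatment and expressed as inhibition relative to vehicle-treated cultures.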
# [4] = NCI Yeast Anticancer Drug Screen. Data for the cln2 rad14 strain (AID 165);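 note: 0% = growth equal to vehicle treated cultures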; settings: S. cerevisiae cln2 rad14 strain, at 50.0 µM, hits give high values
# Summary of the method: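 Yeast carrying cln2 and rad14 alterations (cell cycle control and DNA damage repair) were exposed to compounds. Growth inhibition was measured against vehicle-treated controls.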
# [5] = NCI Yeast Anticancer Drug Screen. Data for the bub3 strain (AID 167); settings: S. cerevisiae bub3 mutant strain, at 50.0 µM, hits give high values
# Summary of the method: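 Growth of a checkpoint-deficient yeast mutant is measured after compound exposure. Values represent inhibition relative to vehicle.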
# [6] = NCI Yeast Anticancer Drug Screen. Data for the mlh1 rad18 strain (AID 175); settings: S. cerevisiae mlh1 rad18 strain growth inhibition; at 50.0 µM; hits give high values
# Summary of the method: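 Growth inhibition of the yeast strain was measured after compound exposure and expressed relative to vehicle-treated controls. The strain carries defined defects in DNA damage repair.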
Compound,growth inhibition [1],growth inhibition [2] [%],growth inhibition [3],growth inhibition [4],growth inhibition [5],growth inhibition [6]
O=C(O)CCc1c[nH]c2ccccc12,10.2%,1.15,31.8%,-55.4%,-7.95%,18.5%
CCOC(=O)C(C(=O)OCC)c1cnc2ccccc2c1Cl,-0.7%,-9.45,6.55%,-40.5%,-4.5%,2.85%
O=C(O)CCCc1ccc2c(c1)oc1ccccc12,-18.6%,-6.3,1.5%,-18.6%,13.6%,20.9%
CCc1cc(COC(C)=O)on1,5.35%,-18.5,-8.4%,-35.9%,-1.9%,-2.6%
O=C(Nc1ccc(Cl)c(Cl)c1)C1C(=O)N(c2ccc(Cl)c(Cl)c2)C(=O)/C1=N\O (stereo not given),24.4%,-4.3,11.2%,16.9%,-3.3%,22.8%
COC(=O)C12OCC34C(CC5C(C)=C(O)C(=O)CC5(C)C3C(O)C1O)OC(=O)C(OC(C)=O)C24 (stereo not given),81.5% (active),69.5,80.5% (active),79.3% (active),79% (active),84.2% (active)
CCOC(CN(N=O)c1ccccc1C(C)C)OCC,-3.95%,8.9,7%,-21.9%,3.55%,-4.25%
Cc1ccc(S(=O)(=O)N(CCOc2c3occc3cc3ccc(=O)oc23)CCN(CCN(CCOc2c3occc3cc3ccc(=O)oc23)S(=O)(=O)c2ccc(C)cc2)S(=O)(=O)c2ccc(C)cc2)cc1,-10.2%,-11.7,-14.4%,-31.6%,-21.1%,-6.8%
CC1(O)CCCCCCC1,0.85%,-3.6,26.6%,0.7%,7.9%,7.8%
O=c1[nH]cnc2nc(N3CCN(c4ccccc4)CC3)sc12,18.8%,11.4,19.8%,-40.7%,4.9%,23.4%
CN1CCCC(C(O)c2ccccc2)S1(=O)=O (stereo not given),17.2%,23.4,-1.3%,9.65%,29.4%,14.3%
CCN(CC)C(=O)c1cncc(C(N)=O)c1,4.85%,-14.7,28%,10.8%,12.7%,14.2%
COc1ccc(C2CC(=O)Oc3cc4c(cc32)OCO4)cc1 (stereo not given),-10.2%,-8.05,-11.2%,-11.6%,-2.2%,-15.9%
O=C1CCSCCC(=O)Nc2ccccc2N1,3.6%,0.85,16.6%,20.4%,17.9%,-65.4%
CC(C)(C)C(=O)OCn1cc2c(=O)[nH]cnc2n1,11.9%,8.1,28.6%,-3.75%,-8.7%,9.15%
CCCCC(SC(CC)(CC)C(N)=O)C(N)=O (stereo not given),8%,-6.5,6.55%,-28.9%,8.7%,-5.6%
CCOC(=O)c1nnsc1NC(=O)Nc1ccc(Cl)cc1,-5.05%,-21.2,-3.4%,-6.55%,-44.9%,10.6%
CC(C)(C)c1cc(/C=C/c2cc(/C=C/c3cc(C(C)(C)C)c(O)c(C(C)(C)C)c3)c([N+](=O)[O-])cc2[N+](=O)[O-])cc(C(C)(C)C)c1O,20.2%,-0.15,1.85%,-45.7%,3.65%,5.8%
NC(=O)c1cc(Br)ccc1O,11.2%,-12.7,6.9%,8.9%,-19.4%,17.2%
O=C1CCCC2=C1CC1=C(CCCC1=O)N2c1ccccc1,-28.5%,-20.9,8.7%,-0.75%,12.6%,12.6%

Compound,growth inhibition [1],growth inhibition [2] [%],growth inhibition [3],growth inhibition [4],growth inhibition [5],growth inhibition [6]
CCc1nnc(-c2nsc3ccccc23)s1,38.5%,-22.9,6.4%,-12.8%,15.8%,23.3%
CCCNC(=O)N(CCN(C)C)S(=O)(=O)c1ccc(Cl)cc1,-38.9%,-6.75,-13.6%,-18.9%,-21.1%,-17.4%
Cc1cc(C(C)(C)C)cc(Cc2cc(C(C)(C)C)cc(Cc3cc(C(C)(C)C)cc(C)c3O)c2O)c1O,-25.8%,-4.75,-43.3%,-13.3%,-0.6%,-24%
CC1=N/C(=C/c2ccc3c(c2)OCO3)C(=O)O1,5.05%,6.1,6.05%,-24.9%,-4.6%,14%
Cc1ccc(/C=C2/NC(=S)SC2=O)cc1,-14.1%,-3.6,14.6%,12%,1.75%,-30.4%
CN(CCCO)CCCO,5.9%,-2.4,0.7%,3.35%,1.85%,-0.85%
O=c1ccc2ccc(O)c(O)c2o1,-10.9%,-5.3,12.9%,18.1%,30.7%,1.5%
CCCCCCCCCc1ccc(OC(=O)CCC)cc1,2.4%,-22.6,-15.1%,-50%,-2.95%,20.7%
CCC(C(C)=O)C(C)=O,-46.2%,-71.5,-43.5%,-24.2%,-56.6%,-34.4%
COc1ccc(/C=C2/CSCC3=C2NC(=S)NC3c2ccc(OC)c(OC)c2OC)c(OC)c1OC (stereo not given),12.8%,13.9,37%,34.6%,48.4%,10.9%
CSc1nc[nH]c1C(N)=S,-13.1%,3,2.6%,-7.4%,-24.4%,8.7%
CCOC(=O)c1ccc(NCCCc2c(C)nc(N)[nH]c2=O)cc1,5.25%,9.5,-9.15%,-10.3%,34.6%,-2.85%
COc1cc(C2C3=C(N=C4SC(C(C)=O)=C(C)N42)c2ccccc2CC3)cc(OC)c1OC (stereo not given),-30.4%,-48.6,-22.2%,3.2%,-35.7%,-17.8%
CN(C)C(=S)N(C(=S)N(C)C)c1ccc(Cl)cc1,-7.9%,-11.8,-7.15%,-4.1%,3.1%,-17.8%
N#CC(CCc1ccc([N+](=O)[O-])cc1)(CCc1ccc([N+](=O)[O-])cc1)C(N)=O,38.4%,19.4,35.9%,-14.2%,24.9%,49.2%
CC(=O)C1=C(O)C(Cc2ccccc2)NC1=O (stereo not given),11.9%,-0.2,1.95%,-37.1%,-18.4%,10.7%
CC(=O)c1cccc(NC(=O)N2CCN(c3ccccc3)CC2)c1,11.4%,34,20%,1.25%,23.9%,16.6%
Cc1c(C(=O)NNc2ccccc2)n2c(=S)[nH]nc2c2ccccc12,33.2%,10.1,-7.85%,8.6%,-14.8%,45.8%
NC(=O)CC(N)=O,6.1%,-5.1,-2.35%,9.4%,1.25%,4.6%
CCOC(=O)C(=CN1C/C(=C/C(C)=C/c2ccccc2)SC1=S)C(=O)OCC,-12.1%,28.9,11.7%,-20.9%,17.9%,4.85%
